Experimental findings from PubChem BioAssay (NCATS) are described below.

Assay [1] concerns MCC-13. The experiment in a line: qHTS assay to identify novel small-molecules to repurpose for Merkel cell carcinoma treatment (AID 1296009). Note: nearly all actives have a fitted effect of over 60% in size. The following applies: MCC and control cell lines, CellTiter-Glo viability, 72 h; series mostly up to 46 µM. Put shortly:
(§1)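 CellTiter-Glo luminescence after 72 hr compound exposure at 37 degree celsius gave cell viability. Libraries NPC and MIPE were run as 8- and 11-point dose responses; RLUs normalized to DMSO (negative) and no-cell (cytotoxicity) controls.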
A general note: In qHTS, concentration-response curves come from the screen itself.

Assay [2] has as its system MKL-1. Described as above. The following applies: MCC and control cell lines, CellTiter-Glo viability, 72 h; series mostly up to 46 µM. Put shortly:
as §1
(Cellular ATP, detected with luciferase, serves as a proxy for viable cell number.)

Assay [3] relates to MKL-2. The description is as above. The conditions noted are these: MCC and control cell lines, CellTiter-Glo viability, 72 h; series mostly up to 46 µM. Put shortly: as §1
Assay [4] has as its system NIH3T3. The assay is described as above. The conditions noted are these: MCC and control cell lines, CellTiter-Glo viability, 72 h; at 44.8 µM (top of the series) unless noted. Put shortly:
as §1

The subject of assay [5] is UISO. Described as above. The conditions noted are these: MCC and control cell lines, CellTiter-Glo viability, 72 h; series mostly up to 46 µM. In outline:
as §1

In assay [6] the test system is WaGa. The description is as above. The conditions noted are these: MCC and control cell lines, CellTiter-Glo viability, 72 h; series mostly up to 46 µM. Put shortly:
as §1

Assay [7] concerns C33A. Put plainly: Primary qHTS to identify gynecologic anti-cancer compounds using libraries of approved drugs and bioactive compounds (AID 1345084). Note: nearly all actives have a fitted effect of over 55% in size. The conditions noted are these: Gynecologic cancer cell panel viability, ATPlite luminescence, 48 h; series mostly up to 57.5 µM. Put shortly:
(§2)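 Luminescence from the ATPlite ATP-monitoring reagent indicates viable cell number; lower signal means cytotoxicity. Cells received compound 16 h after seeding and were exposed for 48 h across five concentrations.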

Assay [8] deals with CASKI. Described as above. The following applies: Gynecologic cancer cell panel viability, ATPlite luminescence, 48 h; series mostly up to 57.5 µM. In outline:
as §2

In assay [9] the test system is MCC-26. The experiment in a line: qHTS assay to identify novel small-molecules to repurpose for Merkel cell carcinoma treatment (AID 1296009). Note: nearly all actives have a fitted effect of over 60% in size. The following applies: MCC and control cell lines, CellTiter-Glo viability, 72 h; series mostly up to 46 µM. Put shortly: as §1
Assay [10] concerns CAOV3. The experiment in a line: Primary qHTS to identify gynecologic anti-cancer compounds using libraries of approved drugs and bioactive compounds (AID 1345084). Note: nearly all actives have a fitted effect of over 55% in size. The following applies: Gynecologic cancer cell panel viability, ATPlite luminescence, 48 h; series mostly up to 57.5 µM. Put shortly: as §2

Values joined by “and” are separate entries in the source; they are usually repeats but may differ in a detail not shown here. Equal entries are not always repeated. Inconclusive results are not listed. A structure can be active in one record and inactive in another. Active and inactive are the calls of the source. Calls come from the whole dose curve; as a rule, active = well fitted curve in the direction sought with a large enough effect; inconclusive = small, poorly fitted or top-dose-only effect, or another doubt; inactive = no such curve, though single readings can be large; an effect the other way counts as inactive or inconclusive.
Potency is the fitted concentration of half-maximal effect.

In the case of `CCCc1cc(=O)[nH]c(=S)[nH]1`, the Potency entry in assay [1], in assay [2], in assay [3], in assay [5], in assay [7] and in [8] was “inactive” throughout. The outcome in assay [4] was “inactive; activator”. The Potency result in assay [6] was “inactive and 18.7 µM (active)”.

In the case of `Cc1cc(Cl)ccc1OCCCC(=O)NO`, the Potency result in assay [1] is “inactive”. Further, the Potency in assay [2] was 14.8 µM (active).

For the compound `C[C@H](Cc1ccc(O)c(O)c1)[C@@H](C)Cc1ccc(O)c(O)c1`, the Potency entry in [1] and in [9] was “inactive” each time. Moreover, the figures for the Potency in assay [2], in [3] and in [6] were 11.8 µM (active), 18.7 µM (active) and 18.7 µM (active), respectively.

On to `O=c1c(O)c(-c2cc(O)c(O)c(O)c2)oc2cc(O)cc(O)c12`, for which the Potency entry in assay [1], in assay [2], in assay [3], in assay [5] and in assay [6] was “inactive” each time.

`CCCS(=O)c1ccc2nc(NC(=O)OC)[nH]c2c1` (configuration not stated): the Potency result in [1], in assay [9], in assay [2], in assay [7], in [10] and in assay [8] was “inactive” in each case.

For `CCOC(=O)C(C)Oc1cccc2c(=O)n(CC(=O)Nc3ccc4c(c3)OCCO4)ccc12` (configuration not stated), the Potency entry in assay [1], in assay [9], in assay [2], in assay [5] and in assay [6] was “inactive” throughout.

With `O=C1NC(=O)C(c2ccccc2[N+](=O)[O-])=C1Nc1ccc(O)c(Cl)c1`, the Potency result in assay [1], in [2], in assay [3], in [5] and in assay [6] was “inactive” throughout. For the same compound, in [4], the compound was classed as inactive.

`O=C(NC(Cc1cc(=O)[nH]c2ccccc12)C(=O)O)c1ccc(Cl)cc1` (configuration not stated): the Potency entry in [1], in [2], in [3], in [5], in [6] and in [7] was “inactive” throughout. Also, the Potency result in [10] and in assay [8] was “inactive” in each case. The outcome in [4] was inactive.

For the compound `CC1=C(C(=O)O)N2C(=O)[C@@H](NC(=O)[C@H](N)C3=CCC=CC3)[C@H]2SC1`, the Potency result in assay [1], in assay [2], in [3], in [5], in [6] and in assay [7] was “inactive” throughout. The Potency result in assay [10] and in [8] was “inactive” throughout. Also, the compound was classed as inactive in assay [4].

`CC(C)c1nc(CN(C)C(=O)N[C@H](C(=O)N[C@@H](Cc2ccccc2)C[C@H](O)[C@H](Cc2ccccc2)NC(=O)OCc2cncs2)C(C)C)cs1`: the Potency result in assay [1], in assay [2], in assay [3], in assay [5], in assay [6] and in [7] was “inactive” each time. For the same compound, the Potency entry in [8] is “inactive”. For the same compound, in assay [4], the outcome was inactive.

As for `CC(C)[N+]1(C)[C@@H]2CC[C@H]1CC(OC(=O)C(CO)c1ccccc1)C2` (some centres not stated), the Potency result in assay [1], in assay [9], in [2] and in assay [5] was “inactive” each time. In addition, the outcome in assay [4] was inactive. Besides, the Potency in assay [6] is 18.7 µM (active).

For the compound `Clc1ccc2c(N3CCN(CCCN4CCN(c5ccnc6cc(Cl)ccc56)CC4)CC3)ccnc2c1`, the Potency entry in assay [1], in [2], in [3], in [5] and in assay [6] was “inactive” throughout.

On to `COc1c(O)cc2c(c1O)[C@@H]1O[C@H](CO)[C@@H](O)[C@H](O)[C@H]1OC2=O`, for which the Potency result in assay [1], in [9], in assay [2], in assay [3], in assay [5] and in [6] was “inactive” in each case. Moreover, in assay [8], the Potency entry is “inactive”.

For `CN(C)c1ccc(O)c2c1C[C@H]1C[C@H]3[C@H](N(C)C)C(=O)C(C(N)=O)=C(O)[C@@]3(O)C(=O)C1=C2O`, the Potency entry in assay [1], in assay [2], in assay [3], in [5], in [7] and in assay [8] was “inactive” throughout. Moreover, the compound was classed as inactive in [4]. The Potency result in assay [6] is “inactive and 18.8 µM (active)”.

Take `COC(=O)C1=C(C)NC(C)=C(C(=O)OCCCN2CCC(c3ccccc3)(c3ccccc3)CC2)C1c1cccc([N+](=O)[O-])c1` (configuration not stated): the Potency result in [1] and in [6] was “inactive” each time. Besides, the Potency entry in assay [2] is “inactive and 23.7 µM (active)”; in assay [3], “inactive and 11.9 µM (active)”; in [5] it was “inactive and 18.8 µM (active)”. Also, the compound was called inactive in assay [4].

`O=c1ccc2ccc(O)c(O)c2o1`: the Potency result in assay [1], in assay [9] and in assay [5] was “inactive” each time.

For the compound `CC(=O)Nc1ccc(O)cc1`, the Potency entry in assay [1], in assay [2], in assay [3], in [5], in assay [6] and in assay [7] was “inactive” in each case. For the same compound, the Potency entry in [8] was “inactive”. For the same compound, in assay [4], the compound was classed as inactive.

As for `CN(C)[C@@H](CCOc1cccc2ccccc12)c1ccccc1`, the Potency entry in [1], in assay [9], in [2], in assay [5], in [7] and in [10] was “inactive” each time. Also, the Potency entry in [8] was “inactive”.

As for `CC(C)c1ccc2oc3nc(N)c(C(=O)O)cc3c(=O)c2c1`, the Potency result in assay [1], in assay [9], in assay [2], in assay [3], in assay [5] and in assay [6] was “inactive” each time. The Potency in assay [7] is 8.91 µM (active); in assay [8], 4.47 µM (active).

For the compound `O=C1CCc2ccc(OCCCCN3CCN(c4cccc(Cl)c4Cl)CC3)cc2N1`, the Potency result in [1], in assay [9], in assay [2], in assay [5], in assay [6] and in assay [7] was “inactive” throughout. The Potency entry in assay [10] and in assay [8] was “inactive” in each case.

`COc1ccc2cc([C@H](C)C(=O)O)ccc2c1`: the Potency result in assay [1], in assay [2], in assay [3], in assay [5], in assay [6] and in assay [7] was “inactive” each time. Also, the Potency entry in assay [8] is “inactive”. Moreover, in assay [4], the compound was classed as inactive.

For `Nc1nc(N)c(N=O)c(OCC2CCCCC2)n1`, the Potency result in assay [9] is “inactive”.

As to `CN1CCC(=C2c3ccccc3CCc3sccc32)CC1`, the Potency entry in [1], in assay [2], in [5], in assay [6], in assay [10] and in assay [8] was “inactive” each time. Also, the result in assay [4] was inactive.

Consider `Nc1nc(Cl)nc2c1ncn2[C@H]1C[C@H](O)[C@@H](CO)O1`, for which the Potency result in assay [9] is “inactive”. Further, the Potency in [2] is 0.418 µM (active); in [3], 0.418 µM (active); in assay [5], 0.372 µM (active); in assay [6] it was 0.418 µM (active).

With `CC(=O)NC[C@H]1CN(c2ccc(N3CCOCC3)c(F)c2)C(=O)O1`, the Potency entry in assay [1], in [2], in assay [3], in assay [5], in assay [6] and in assay [7] was “inactive” in each case. In [8], the Potency result is “inactive”.
